Hits are enriched below; roughly 18% of the tested compounds scored in any of these assays.
Gal4-VP16 FLuc = counter-screen for ROR gamma inhibitors: Gal4-VP16 reporter; Drosophila S2 Gal4-VP16 UAS-luciferase, luminescence, 20 h; Potency, µM (top dose mostly 53.6 µM), without a hit: top-dose activity, negative = inhibition, usual class: inhibitors; actives 3.5% (n = 310,000);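 note: Gal4-VP16 expression switched on by copper sulfate through the metallothionein promoter; potency is the fitted concentration of half-maximal effect; nearly all actives have a fitted effect of over 50% in size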
TDP1 cell CPT = DT40-hTDP1 cell growth loss with CPT. chicken DT40 Tdp1-/-;hTDP1 cells + 20 nM CPT, ATP luminescence, 48 h. Potency, µM (top dose mostly 46.2 µM), without a hit: at the top dose activity change, negative = growth inhibition, usual class: inhibitors. actives 12% (n = 420,000). AID 686979; note: potency is the fitted concentration of half-maximal effect; nearly all actives have a fitted effect of over 55% in size
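Chicken DT40 Tdp1-/- cells stably complemented with human TDP1 were seeded at 400 cells/well in medium containing 20 nM camptothecin, exposed to pin-transferred compounds, and grown at 37 °C for at least 48 hr. Viability was read as ATP luminescence.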
IL-1B inflam inh = inflammasome signaling inhibition, IL-1 beta readout; THP-1 LPS/ATP IL-1B secretion, AlphaLISA, 16 h; active compounds read low; activity change, % at 57.5 µM; actives 4.7% (n = 360,000); in the data active = activity change below about -50%; inconclusive = mostly about -30% to -49%
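THP-1 cells pretreated 1 hr with compounds (up to 57.5 uM final), then stimulated with LPS (250 ng/mL final) plus ATP (1.25 mM final); secreted IL-1B measured by AlphaLISA after 16 hr, decreased signal indicating inhibition.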
DT40 TDP1 no CPT = qHTS for Inhibitors of human tyrosyl-DNA phosphodiesterase 1 (TDP1): qHTS in cells in absence of CPT; DT40 Tdp1-/- hTDP1 cells, no CPT, ATP luminescence, 48 h; Potency, µM (series often up to 46.2 µM), for inactives: top-dose activity change, negative = growth inhibition, usual class: inhibitors; actives 15% (n = 420,000); note: potency is the fitted concentration of half-maximal effect; nearly all actives have a fitted effect of over 55% in size
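Luminescent ATP content (CellTiter-Glo) served as the growth readout. Knockout chicken DT40 cells expressing human TDP1 were exposed to compounds without camptothecin for a minimum 48 hr at 37 °C.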
RORg inh = blocks mouse ROR gamma transcriptional activity | P51450 | Drosophila S2 Gal4-RORgamma UAS-luciferase reporter, 20 h | Potency, µM (titrated, usually from 53.6 µM), for the others: at the highest dose activity change, negative = inhibition, usual class: inhibitors | actives 5.4% (n = 310,000) | AID 2551; note: potency is the fitted concentration of half-maximal effect; nearly all actives have a fitted effect of over 60% in size
Target sequence (P51450 whole entry, looked up, the tested form may be a part): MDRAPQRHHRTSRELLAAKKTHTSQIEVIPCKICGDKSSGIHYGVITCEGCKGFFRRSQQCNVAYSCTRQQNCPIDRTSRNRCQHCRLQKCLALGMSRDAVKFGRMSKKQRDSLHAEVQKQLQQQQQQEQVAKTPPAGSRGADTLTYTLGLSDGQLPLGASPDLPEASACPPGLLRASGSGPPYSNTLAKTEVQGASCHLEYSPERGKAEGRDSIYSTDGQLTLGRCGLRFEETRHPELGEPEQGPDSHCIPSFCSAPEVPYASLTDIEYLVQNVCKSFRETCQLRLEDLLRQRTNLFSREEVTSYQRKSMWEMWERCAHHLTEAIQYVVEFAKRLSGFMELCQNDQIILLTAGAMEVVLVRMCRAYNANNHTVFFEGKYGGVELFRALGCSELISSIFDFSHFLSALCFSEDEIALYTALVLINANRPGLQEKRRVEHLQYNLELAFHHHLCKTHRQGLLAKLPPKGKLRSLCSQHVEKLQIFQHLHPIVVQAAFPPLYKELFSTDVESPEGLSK
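Drosophila S2 cells stably expressing Gal4-DBD/mouse RORγ fusion under metallothionein promoter plus UAS-luciferase; compound 1 h, then 700 uM CuSO4 induction for 20 h at ambient temperature; inhibition read as reduced luminescence.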
LDHA block = blocks human lactate dehydrogenase A. purified LDHA, NADH/diaphorase-resazurin fluorescence; active compounds read low. activity change, % (values are at about 110 or 230 µM). actives 0.15% (n = 480,000); in the data active = activity change below about -30%; inconclusive = mostly about -25% to -30%;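 note: plate controls were DMSO wells for no effect and wells without enzyme for full effect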
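Remaining NADH was detected by diaphorase (0.133 mg/mL) converting 37 µM resazurin to fluorescent resorufin, read at 0 and 20 minutes. The preceding 5-minute room-temperature reaction used 2 nM LDHA, 0.2 mM sodium pyruvate and 0.06 mM NADH at pH 7.4.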
Numbers without * were called inactive; ? = inconclusive; . = not tested or not shown. Unless noted, calls come from the whole dose curve; as a rule, active = well fitted curve in the direction sought with a large enough effect; inconclusive = small, poorly fitted or top-dose-only effect, or another doubt; inactive = no such curve, though single readings can be large; an effect the other way counts as inactive or inconclusive. Unless noted, % is set by controls: 0 for no effect and ±100 for the full control effect.

SMILES	Gal4-VP16 FLuc	TDP1 cell CPT	IL-1B inflam inh	DT40 TDP1 no CPT	RORg inh	LDHA block
COCCNC(=S)NN(c1ccccc1)c1ccccc1	?	-3%	-1	-5%	7.9µM*	-11
Cc1cccc2c(C(=O)O)cc(-c3ccco3)nc12	.	.	.	.	.	6
COc1ccc(Br)cc1CN(C)C(=O)c1cc(Cl)c2c(c1)OCCO2	5%	?	-26	21µM*	3%	-1
CN1CCN(C2CCN(Cc3ccc(O)c4ncccc34)CC2)CC1	.	.	.	.	.	21
CCSc1ccccc1C(=O)N1CCN(c2ccc([N+](=O)[O-])cc2)CC1	-9%	?	2	16µM*	?	-4
CC(C)N(Cc1ccccc1)C(=O)c1ccc2nsnc2c1	-7%	?	0	21µM*	23%	-3
CC(C)(C)c1ccc(OCc2ccc(C(=O)NCc3cccnc3)o2)cc1	1.4µM*	21µM*	-17	8.2µM*	?	2
Cc1c(O)c(CN2CCCCC2)cc2c1oc(=O)c1ccccc12	-1%	?	?	26µM*	-22%	-7
Cc1[nH]c(C(=O)N/N=C/c2ccc(C(=O)O)cc2)c(C)c1C(=O)N/N=C/c1ccc(C(=O)O)cc1	5%	-22%	-12	-20%	-29%	-4
CC(=O)c1ccc(OCC(=O)NC2CCc3ccccc32)cc1 (configuration not stated)	.	.	.	.	.	-3
Cc1ccc(N2C(=O)N(Cc3ncc(-c4ccccc4)o3)C(=O)C2C)cc1 (configuration not stated)	.	.	.	.	.	-4
CCn1c(=S)sc2c(=O)n(-c3ccccc3)c(SCC(=O)NCc3ccco3)nc21	-2%	18µM*	-13	?	?	-2
CSCCC(NC(=O)CCC(=O)OCC(=O)[C@@]1(O)CCC2[C@@H]3CCC4=CC(=O)C=C[C@]4(C)C3[C@@H](O)C[C@@]21C)C(=O)O (some centres not stated)	6%	-14%	-55*	-2%	1%	-5
Cc1cccc(CCNc2ncnc3onc(-c4ccc(Cl)cc4)c23)c1	.	?	.	18µM*	.	-6
O=C(O)CSCc1ccc(F)cc1	.	.	.	.	.	-5
Cc1ccc(C=Nc2ccc(C)c(N=Cc3ccc(C)s3)c2)s1	.	.	.	.	.	16
COc1ccc(NC(=O)Cn2c(=O)n(-c3cc(C)cc(C)c3)c(=O)c3oc4ccccc4c32)cc1OC	.	8.2µM*	.	8.2µM*	.	2
CCOC(=O)C(=O)CC(=O)c1ccc(Cl)c(Cl)c1	.	.	.	.	.	11
COc1ccc(S(=O)(=O)N(Cc2cccs2)C2CCCC2)cc1	-4%	18µM*	-14	12µM*	16%	-3
O=C(NC1CC1)c1ccc2c(c1)N(Cc1ccccc1)CCS2	-6%	?	-24	-21%	-1%	-3
CCOC(=O)Cn1c(S(=O)(=O)Cc2ccc(Cl)cc2)nc(-c2ccccc2)c1-c1ccccc1	0%	18µM*	-4	16µM*	12%	-8
CCn1c(SCC(=O)NCc2ccco2)nnc1-c1ccncc1	12%	.	.	.	7%	.
COc1cc(OC)cc(C(=O)N[C@H](C(=O)NCc2ccco2)C(C)C)c1	5%	29µM*	11	15µM*	11%	-6
O=C(C[C@H]1C[C@H](C(=O)N2CCOCC2)[C@@]2(CCC3CCCC3)c3[nH]c4cc(-c5ccco5)ccc4c3CCN2C1=O)NCC12CC3CC(CC(C3)C1)C2	.	15µM*	?	?	.	-15
COc1ccc(-c2csc(NC(=S)NC(=O)c3cccs3)n2)cc1Br	11µM*	?	20	?	4.5µM*	-12
SMILES	Gal4-VP16 FLuc	TDP1 cell CPT	IL-1B inflam inh	DT40 TDP1 no CPT	RORg inh	LDHA block
CCOC(=O)c1sc(NC(=O)c2ccc(OC)cc2)nc1C	3%	11%	-27	0%	-22%	-4
Cc1ccc2nc(N3CCN(C(=O)c4ccc(F)cc4)CC3)c(C#N)cc2c1	?	?	-10	23µM*	?	-2
COc1ccc(CCNC(=S)NCc2ccc(Cl)c(Cl)c2)cc1OC	-4%	-3%	-85*	?	?	-11
C=CCNc1oc(-c2ccco2)nc1S(=O)(=O)c1ccc2c(c1)OCCO2	.	.	.	.	.	18
O=C(N/N=C/c1cccs1)C(c1ccccc1)c1ccccc1	.	.	.	.	.	6
CC(C)(C)OC(=O)NCCCCCc1nnc(SCc2cccc(F)c2)o1	-23%	?	-10	9.2µM*	?	2
Cc1cccc(/C=N/NC(=O)Cc2ccc(Cl)cc2)c1O	1µM*	18µM*	98	?	1.1µM*	-12
Cc1ccccc1OCC(=O)Nc1cc(S(=O)(=O)N2CCOCC2)ccc1N1CCCC1	.	?	-21	?	.	0
COc1ccc(-c2nc3cnc(N4CCNCC4)nc3n(C)c2=O)cc1	-6%	?	.	?	4%	.
N#Cc1ccc(CS(=O)(=O)Cc2ccccc2F)cc1	.	.	.	.	.	-23
CC(NC(=O)C1CCCC1)c1ccc(Cl)cc1Cl (configuration not stated)	.	.	.	.	.	-5
CC(C)Oc1ccc(-c2nc3c(C#N)c[nH]n3c2NC2CCCCC2)cc1	.	?	.	23µM*	.	-1
COC(=O)C1=C(C)N=C2SC(C#N)=C(N)N2C1c1ccc(OC)cc1 (configuration not stated)	-8%	-21%	10	-30%	-44%	-5
CCC(C)Sc1ccc([C@@H]2[C@@H]3C(=O)N(C)C(=O)[C@@H]3[C@]3(C(=O)OC)CCCCN23)cc1OC (some centres not stated)	.	?	0	18µM*	.	1
CC(=O)c1nnn(-c2nc(N3CCCCC3)nc(N3CCOCC3)n2)c1C	.	.	.	.	.	1
O=C(CN1CCCCCC1)NCCc1c[nH]c2ccccc12	.	.	.	.	.	-6
